Screening data as filed in PubChem BioAssay.
Shown are actives, neighbours in structure and some others; about 3.9% of the full set was active somewhere.
MITF act = activators of MITF-driven TRPM1 promoter reporter, primary screen, cell-based, SK-MEL-5, luciferase, single point | SK-MEL-5 TRPM1-promoter luciferase, 24 h; % of positive control, neutral wells = 0 | activation, % at 12.5 µM | 300,000 compounds, 0.75% hits | AID 588334, 2011;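 active = mean activation of at least 80% with every replicate also reaching 80%; inconclusive = mean reaches 80% but some replicate falls short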;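 also: 0% = neutral control wells and 100% = parthenolide positive control wells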
HSF1 activator = HSF-1 activators, primary screen, NIH3T3-HGL cells, MG132 stress, luminescence, single point; NIH3T3-HGL HSF-1 luciferase reporter, 8 h; 100% = twice DMSO control signal; activation, % at 9 µM; 300,000 compounds, 1.7% hits; AID 504408, 2011;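 active = mean replicate activation of at least 50% with a set share of replicates each reaching 50%; inconclusive = only one of those two conditions met; inactive = mean below 50% and too few replicates reaching it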;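 also: 0% = median of the neutral control wells and 100% = twice that signal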
esBAF inh = Bmi1 luciferase reporter increase in mESCs, primary screen, esBAF inhibitor project, mouse ES cells, Bmi1 luciferase knock-in, single point. 24 h; 100% = twice the neutral-well signal. reporter increase, % at 12.5 µM. 350,000 compounds, 2% hits; in the data active = activation above about 40%; inconclusive = no clear call, values can overlap the other calls;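 also: 0% = median of the plate's neutral control wells and 100% = double that signal; a rise in the Bmi1 reporter signal indicates esBAF inhibition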
HSF1 inhib = HSF1 inhibitors in luciferase reporter cells, primary screen, cell-based, NIH3T3, luminescence. activity change, negative = inhibition, % at 7.5 µM (by protocol). 300,000 compounds, 0.77% hits. NIH3T3-HGL HSE-luciferase, MG132-induced, luminescence 8 h; stronger effect = lower value. AID 2098, 2009;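 active = more than half of replicate wells show activity change below -50%, luminescence cut by over half; inconclusive = some wells, but at most half, below -50%; inactive = no replicate well below -50%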;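 also: luciferase reports HSF-1 transcriptional activity via heat shock element; 0% = median of DMSO wells and -100% = zero luminescence signal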
Wnt bcat act = Wnt/beta-catenin pathway activators, primary screen, cell-based, plate reader, single point | Wnt/beta-catenin reporter cell assay, activator | activation, % at 9.35 µM | 300,000 compounds, 1.2% hits; in the data active = activation above about 30%, passing the limit was not always enough; inconclusive = no clear call, values can overlap the other calls;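 also: 0% = neutral control wells and 100% = positive control wells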
Starred values were filed as active, the others as inactive; ? = inconclusive; · = no result given.

SMILES	MITF act	HSF1 activator	esBAF inh	HSF1 inhib	Wnt bcat act
CCC(=O)Nc1nc2cc(OC)ccc2s1	·	41.7	16.9	16.8	59.2*
CCn1cc([N+](=O)[O-])c(C(=O)Nc2ccn(Cc3ccccc3)n2)n1	-11.7	-1.6	6.3	-13.6	-0.2
COc1nnc(-c2ccc(C(=O)N3C[C@@H]4C[C@H](C3)c3cccc(=O)n3C4)cc2)c2ccccc12	-0.1	-69.3	·	-58.3*	·
CC(C)NC(=O)N(C)C[C@H]1OCCCC[C@@H](C)Oc2ccc(NS(C)(=O)=O)cc2C(=O)N([C@H](C)CO)C[C@@H]1C	·	·	-2.2	·	·
Fc1ccccc1CSc1nnc(-c2cccs2)o1	105.6*	67.5*	·	41.9	42.5*
C[C@H]1CN([C@@H](C)CO)C(=O)c2cc(NC(=O)Nc3ccccc3)ccc2O[C@@H]1CN(C)Cc1ccncc1	·	·	-5.1	·	·
O=C(Cc1nc2ccccc2[nH]c1=O)c1ccccc1	28.8	38.5	·	20.2	32.9*
Cc1csc(NC(=O)c2nc3nccc(C)n3n2)n1	48.9	15.8	21.2	11.7	·
CC1CCN(c2ccc3c(c2)S(=O)(=O)c2cccc(C(=O)NCc4ccc(F)cc4)c2C3=O)CC1	·	·	70.0*	·	7.0
O=C(O)c1ccccc1-c1ccccc1C(=O)Nc1ccc2c(c1)CCC2	-4.4	-0.4	-1.2	4.3	0.7
Cc1cccc(NC(=S)NCC23C=CC(O2)C2C(=O)N(c4ccc(Cl)cc4)C(=O)C23)c1 (stereo unspecified)	-1.3	98.0*	·	68.5	-2.8
Cc1ccc2nc(-c3ccc4c(c3)OCCO4)cn2c1	·	-1.8	·	-5.9	-18.4
CC1(C)CC(=O)C(/C=N/n2cnc3ccccc3c2=O)=C(O)C1	·	3.1	48.8*	-5.5	·
Cc1onc(-c2ccccc2Cl)c1C(=O)N1CCCCC1	7.0	6.4	8.1	-3.5	-3.3
Cc1ccsc1CN(C)C(=O)c1cc(S(=O)(=O)N2CCOCC2)ccc1N1CCCC1	6.9	·	-1.4	·	44.0*
O=C(NC1CCC1)[C@@H]1[C@@H](CO)[C@@H]2Cn3c(ccc(C4=CCCC4)c3=O)[C@H]1N2CC1CC1	·	·	-0.6	·	·
CN(C)CCCNc1nc2cc(-c3ccc4c(ccn4C)c3)sc2c(=O)n1C	·	·	67.2*	·	1.5
COc1ccc(C(=O)Nc2ccc(Cl)cn2)cc1S(=O)(=O)N1CCCC1	17.9	·	13.7	·	5.1
CCc1ccc(NC(=O)c2cccnc2)cc1	74.4	2.5	46.0*	8.0	53.1*
C[C@@H]1CN([C@H](C)CO)C(=O)Cc2cc(NC(=O)Nc3ccccc3)ccc2O[C@H]1CN(C)C(=O)Nc1cccc2ccccc12	·	·	1.3	·	·
Cn1c(SCc2ccccc2F)nnc1-c1ccccn1	53.7	44.9	26.9	21.5	56.0*
COc1ccc(-c2cn(CC[C@@H]3CC[C@@H](NC(=O)NC(C)C)[C@H](CO)O3)nn2)cc1	·	·	15.3	·	·
CC(=O)Nc1ccc2c(c1)CCCC2	·	-5.9	·	-9.1	0.4
COc1ccccc1NC(=O)N[C@@H]1CC[C@@H](CCNC(=O)c2ccc3c(c2)OCO3)O[C@H]1CO	·	·	15.1	·	·
O=[N+]([O-])c1cccc(-c2noc(-c3cccs3)n2)c1	49.0	57.1*	·	42.7	48.5*
SMILES	MITF act	HSF1 activator	esBAF inh	HSF1 inhib	Wnt bcat act
Cc1ccc(SCC(=O)N2CCc3ccccc32)cc1	78.1	80.3*	39.3	75.6	11.3
Cc1cc(C(=O)COC(=O)c2ccc(O)cc2)c(C)n1CC1CCCO1 (stereo unspecified)	23.0	-20.8	·	-11.0	0.6
Cc1[nH]n(C(N)=S)c(=O)c1N=Nc1ccc(Br)cc1	41.1	15.4	34.7	13.5	40.3*
COc1ccc(-c2cc([C@H]3[C@H]4C=CC[C@@H](C)[C@@H]4C(=O)N3Cc3ccccc3)ccc2F)cc1	-2.6	-37.5	-1.5	-21.1	-1.2
O=[N+]([O-])c1ccc(N/N=C\c2cccn2-c2ccccc2)nc1	16.3	-9.1	-10.6	3.6	·
Cc1cc(=O)oc2c(C)c(OC(C)C(=O)NCCCN3CCOCC3)ccc12 (stereo unspecified)	6.4	-75.7	-2.5	-68.8*	1.1
COc1ccc(/C=C2\CCC/C(=C\c3ccc(OC)c(OC)c3OC)C2=O)c(OC)c1OC	0.2	53.1*	1.5	37.9	-1.7
COc1ccc2sc(NC(C)=O)nc2c1	54.5	27.5	27.0	22.4	48.0*
CCNC(=O)[C@@H]1[C@@H](CO)[C@@H]2Cn3c(ccc(-c4ccc(F)cc4)c3=O)[C@H]1N2C(C)=O	·	·	2.4	·	·
C[C@@H]1CN([C@@H](C)CO)S(=O)(=O)c2ccc(C#C[C@@H](C)O)cc2O[C@@H]1CN(C)C(=O)CC1CC1	·	·	-1.8	·	·
CC(=O)Nc1ccc(C(=O)c2ccccc2)cc1	6.7	-1.1	8.9	4.7	·
COc1ccccc1C(=O)NCCOc1ccc(C(C)(C)C)cc1	·	3.1	-0.4	7.8	-2.2
CCCNC(=O)C[C@H]1CC[C@@H]2[C@@H](COc3ccc(NC(=O)c4cc(F)cc(F)c4)cc3C(=O)N2C)O1	·	·	6.5	·	·
CS(=O)(=O)NN1C(=O)c2ccccc2NC1c1ccccc1F (stereo unspecified)	-1.1	-5.6	-2.3	1.6	2.8
Cc1ccc(NC(=O)n2ncc3c(C)cccc32)c(C)c1	51.9	56.7*	39.9	16.8	10.2
CN1CCN(C(=O)C2CCCN(S(=O)(=O)c3ccc(F)cc3)C2)CC1 (stereo unspecified)	-4.2	-12.0	·	-4.4	-1.7
CCN(CC)C(=S)SCC(=O)c1ccc(Br)cc1	36.6	49.0	83.2*	21.0	12.0
CCOc1ccc(NC(=O)c2ccc3snnc3c2)cc1	·	25.1	54.2*	2.3	6.3
O=C(Nc1ccc2[nH]ncc2c1)c1ccccc1Cl	·	-73.9	16.0	-66.6*	12.4
O=C(Nc1ccc2c(c1)OCCO2)c1coc2ccccc2c1=O	-69.2	-61.4	·	-51.6*	·
COc1cc(SC)ccc1C(=O)Nc1ncc(Cl)cc1Cl	15.7	63.0*	·	17.6	69.9*
O=C(Nc1ccc2c(c1)CCC2)c1ccccc1F	33.5	7.4	·	8.6	30.1*
Cc1nnc(SCc2ccccc2)nc1-c1ccccc1	87.7*	32.2	83.2*	21.6	?
COCC(=O)N1[C@H](CO)[C@@H]2c3ccccc3N(C(=O)c3ccccc3)C[C@@H]21	·	·	-11.5	·	·
C[C@H](CO)N1C[C@H](C)[C@H](CN(C)C(=O)C2CC2)Oc2ncc(-c3cccc(C#N)c3)cc2C1=O	·	·	-11.3	·	·
COCC(=O)N[C@H]1CC[C@@H](CC(=O)N2CCCCC2)O[C@@H]1CO	·	·	-6.5	·	·
COCC#Cc1cnc2c(c1)C(=O)N([C@@H](C)CO)C[C@H](C)[C@H](CN(C)Cc1ccc(F)cc1)O2	·	·	-0.5	·	·
Clc1cnc2nc(SC/C=C/c3ccccc3)[nH]c2c1	·	12.6	·	18.1	-0.6
CCc1sc(C(=O)N2CCc3ccccc32)cc1C	63.6	30.0	·	1.1	39.2*
CCOC(=O)c1c(NC(C)=O)sc2c(O)c(Br)cc(Br)c12	-11.5	52.5*	·	28.4	-2.5
